Source: PubChem (National Center for Advancing Translational Sciences (NCATS))
Compounds with a hit are over-represented: about 17% of the library has one in this group of screens.
HepG2 viability: HepG2 cytotoxicity, counter-screen for TGF-b inhibitors | HepG2 CAGA-GFP viability, ATP luminescence, 18 h | Potency, µM (series often up to 46.1 µM), actives largely listed as cytotoxic | hit rate 0.76% among 410,000 | AID 588856
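HepG2 CAGA-GFP cells (1000/well, DMEM with 1% FBS) received compound, then TGF-beta at 500 pg/mL final, and were incubated 18 hours at 37 degrees C. Viability was read by CellTiter-Glo luminescence. Media-only wells were set as complete cell-killing and DMSO as no toxicity.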
S2 tox: viability counter-screen for ATXN expression inhibitors. S2 cells (HEK-293 line with an ATXN2-luciferase reporter) viability, CellTiter-Fluor protease fluorescence, 24 h. Potency, µM (series often up to 56.7 µM), hits mostly cytotoxic. hit rate 0.49% among 400,000. AID 651635; note: nearly all actives have a fitted effect of over 40% in size
ATXN2 expr inh: inhibitors of ATXN2 expression | Potency, µM (highest dose often 57 µM), most hits filed as inhibitors | AID 1745845 | HEK-293 ATXN2-luciferase reporter, luminescence, 24 h | hit rate 0.72% among 360,000; note: nearly all actives have a fitted effect of over 55% in size
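qHTS (up to 57 uM final) was run with 24 h compound exposure of reporter cells at 37 °C. Each well was multiplexed: SteadyGlo luminescence measured ATXN2-luciferase expression after a fluorogenic Gly-Phe-AFC viability readout (25 uM final).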
TDP1 cell CPT: growth inhibition of DT40 Tdp1-/-;hTDP1 cells with camptothecin (screen for TDP1 inhibitors) | chicken DT40 Tdp1-/-;hTDP1 cells + 20 nM CPT, ATP luminescence, 48 h | hit rate 12% among 420,000 | Potency, µM (series often up to 46.2 µM), hits mostly inhibitors; note: nearly all actives have a fitted effect of over 55% in size
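Chicken DT40 Tdp1-/- cells complemented with human TDP1, 400 cells/well, exposed to compounds plus 20 nM camptothecin for at least 48 h at 37 C; viability read as ATP content by CellTiter-Glo luminescence.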
DT40 TDP1 no CPT: qHTS for Inhibitors of human tyrosyl-DNA phosphodiesterase 1 (TDP1): qHTS in cells in absence of CPT. DT40 Tdp1-/- hTDP1 cells, no CPT, ATP luminescence, 48 h. Potency, µM (titrated, usually from 46.2 µM), most hits filed as inhibitors. hit rate 15% among 420,000; note: nearly all actives have a fitted effect of over 55% in size
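Cells were dispensed at 400 per well, compounds added by pin tool, plates incubated ≥48 hr at 37 °C, then CellTiter-Glo added for 30 min at room temperature before luminescence reading. Line: DT40 Tdp1-/- complemented with hTDP1; camptothecin omitted.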
TGFb SMAD3 inh: blocks TGF-b signaling; HepG2 CAGA-GFP TGF-b/SMAD3 reporter, GFP fluorescence, 18 h; TGF-beta stimulated, 500 pg/mL final; hit rate 1.2% among 410,000; Potency, µM (top dose mostly 46.1 µM), hits mostly inhibitors; note: nearly all actives have a fitted effect of over 65% in size
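Smad-responsive CAGA-GFP expression was quantified in HEPG2 cells exposed to compounds and 500 pg/mL final TGF-beta for 18 h at 37 degrees C; unstimulated wells defined full inhibition.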
Hits are given with their value; . = inactive; ? = inconclusive; / = no result shown; ! = not confirmed by another sample; [ ] = another dose, or the depositor's remark. Calls come from the whole dose curve; as a rule, active = well fitted curve in the direction sought with a large enough effect; inconclusive = small, poorly fitted or top-dose-only effect, or another doubt; inactive = no such curve, though single readings can be large; an effect the other way counts as inactive or inconclusive.

SMILES	HepG2 viability	S2 tox	ATXN2 expr inh	TDP1 cell CPT	DT40 TDP1 no CPT	TGFb SMAD3 inh
CCOC(=O)N1CCC(NC(=O)c2cc(C(=O)Nc3ccc(F)cc3F)ccc2CO)CC1	.	/	.	.	.	.
CCOC(=O)c1ccccc1NC(=O)C1CC(=O)N(C2CCCC2)C1 (stereo not given)	.	.	.	?	.	.
COc1ccccc1NC(=O)Nc1nc(C(N)Cc2ccccc2)cs1 (stereo not given)	.	?	?	23.1µM	18.4µM	?
O=C(NC1CCCc2ccccc21)C1CCN(C(=O)c2sccc2-n2cccc2)CC1 (stereo not given)	.	.	.	15µM	?	.
OCCCNCc1cc2ccc(F)cc2nc1N1CCN(c2cccc(Cl)c2)CC1	/	?	/	.[9.04 µM]	.	/
COc1ccccc1N1CCN(C(=O)c2cc3c(=O)oc4ccc(C)cc4c3s2)CC1	.	.	.	.	.	.
CC1(C)SC(=S)N(/N=C/c2cccnc2)C1N(O)C(=O)Nc1ccccc1 (stereo not given)	.	.	/	.	.	.
Cc1ccc(Nc2nc(N)nc(CN3CCN(c4ccccc4)CC3)n2)cc1Cl	.	.	.	?	18µM	?
COc1ccc(N2CC(C(=O)O)CC2=O)cc1 (stereo not given)	.	.	.	.	.	.
O=C1C(=O)N(CCN2CCOCC2)C(c2ccccn2)/C1=C(/O)c1ccc(F)cc1 (stereo not given)	.	.	.	?	23µM	.
c1ccc(CSc2ncnc3sccc23)cc1	.	.	.	.	.	.
Cc1nc(SCc2cccnc2)[nH]c(=O)c1C	.	.	/	.	.	.
O=C(c1ccc2c3n(nc2c1)-c1ccc(Cl)cc1CO3)N1CCOCC1	.	.	.	?	?	.
O=C(CC1C(=O)N(c2ccc(Cl)cc2)C(=S)N1CCc1ccncc1)Nc1ccc(F)cc1 (stereo not given)	11.2µM	.	?	?	?	?
O=C(Nc1ccc2c(c1)CCCN2C(=O)c1cccs1)c1cccc(C(F)(F)F)c1	.	35µM	?	13µM	9.2µM	.
CCOCCn1c(CN2CCN(c3ccc(F)cc3)CC2)nc2c1c(=O)n(C)c(=O)n2C	.	.	.	13µM	18.4µM	.
COc1ccc(C(C)(NC(C)=O)c2nc(-c3cccc(C(=O)O)c3)cs2)cc1 (stereo not given)	.	.	.	.	.	.
CCc1ccc(NC(=O)C(=O)NCC(c2ccc3c(c2)OCO3)N2CCN(C)CC2)cc1 (stereo not given)	.	.	.	?	16µM	.
COc1ccc(C2Nc3ccccc3C(=O)N2c2ccccc2F)cc1COc1ccc(NC(C)=O)cc1 (stereo not given)	.	/	/	11.2µM	17.8µM	.
COc1cc2c(cc1C(F)(F)F)N(C(=O)Nc1cc(F)cc(-c3cccnc3)c1)CC2	/	/	/	4.5µM	3.5µM	/
CCOC(=O)c1ccc(-n2c(C)nc3c(cnn3-c3ccc(Cl)cc3)c2=O)cc1	.	.	.	8.2µM!	5.8µM!	?
COc1ccc(Cl)cc1C1=CC(=O)C[C@H](c2ccc(F)cc2)C1	.	.	.	?	?	?
CCOc1ccccc1C(=O)N/N=C/c1cccc2cccnc12	.	.	.	?	?	?
c1ccc(-c2cc3c(N4CCCCC4)ncnc3s2)cc1	.	.	.	.	?	.
CCn1c(/C=C/Nc2ccccc2)[n+](CC)c2cc(Cl)c(Cl)cc21	.	32µM	?	2.6µM	3.3µM	?
Cc1coc2cc3oc(=O)c(CC(=O)NCc4cccc(Cl)c4)c(C)c3cc12	.	/	/	?	20.6µM	?
CC(C)CC(N)c1csc(NC(=O)C(c2ccccc2)c2ccccc2)n1 (stereo not given)	12.6µM	?	?	18.4µM	6.51µM	?
O=C(CSc1nc2c(c(=O)[nH]1)CCC2)Nc1cccc(O)c1	.	?	.	.	.	.
